# From PubChem BioAssay
# Hits are enriched below; roughly 3.5% of the tested compounds scored in any of these assays.
# MITF primary: inhibitors of human MITF; O75030; AlphaScreen MITF homodimerization, bead proximity signal; inhibition, % at 2.6 µM; 0.91% of 650,000 active; AID 1259374; in the data active = inhibition above about 50%;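 note: 0% = vehicle wells with protein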
# Target sequence (O75030 whole entry, looked up): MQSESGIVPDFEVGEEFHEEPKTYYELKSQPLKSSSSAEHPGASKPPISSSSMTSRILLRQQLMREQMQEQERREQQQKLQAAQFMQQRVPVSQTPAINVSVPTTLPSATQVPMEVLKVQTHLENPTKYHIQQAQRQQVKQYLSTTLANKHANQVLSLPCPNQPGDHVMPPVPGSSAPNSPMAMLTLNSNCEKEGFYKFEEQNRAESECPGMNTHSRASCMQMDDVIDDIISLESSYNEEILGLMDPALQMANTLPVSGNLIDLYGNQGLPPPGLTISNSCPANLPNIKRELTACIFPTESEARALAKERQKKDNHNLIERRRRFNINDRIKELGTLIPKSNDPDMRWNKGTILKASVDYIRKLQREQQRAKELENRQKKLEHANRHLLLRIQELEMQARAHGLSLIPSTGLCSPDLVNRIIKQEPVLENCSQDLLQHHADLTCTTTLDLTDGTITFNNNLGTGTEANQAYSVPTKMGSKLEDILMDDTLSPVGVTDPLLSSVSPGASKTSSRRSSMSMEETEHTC
# TEAD-YAP block: TEAD-YAP interaction inhibition; HEK-TIYL cells, TEAD-Gal4/YAP UAS-luciferase luminescence; inhibition, % at 9.12 µM; 1.4% of 640,000 active; in the data active = inhibition above about 32%;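 note: 0% = median of test compound wells and 100% = reference inhibitor wells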
# FBW7 act: human FBW7 E3 ligase activation, primary screen; Q969H0; AlphaScreen FBW7–phospho-cyclin E peptide binding, activator screen; normalized activity (activation), % at 26.1 µM; 0.13% of 650,000 active; AID 1259310; in the data active = normalized activity above about 1.9%;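 note: purified mutant Fbw7 with reduced substrate affinity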
# GPR151 ag: activates the human receptor GPR151. activation, % at 11.2 µM. PathHunter beta-arrestin GPR151 cells, luminescence. 1% of 650,000 active. Q8TDV0; in the data active = activation above about 4.9%;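 note: 0% = median of compound wells and 100% = cells with positive control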
# Starred values were filed as active, the others as inactive; . = no result given.
SMILES,MITF primary,TEAD-YAP block,FBW7 act,GPR151 ag
COc1ccc(Cl)cc1NC(=O)CCn1nc(C)c(C)c1C,4,-15,0,0
CC(=O)c1cc2c(cc1NS(=O)(=O)c1ccc(C)cc1)OCCO2,11,37*,0,0
COC(=O)c1ccc(Br)c(S(=O)(=O)N2CCCCC2)c1,13,7,1.9*,-1
Cc1ncn(-c2ccc(Nc3ncc(Cl)c(-c4cn[nH]c4)n3)cc2)n1,-4,7,0,0
CCOc1ccc(-n2c(=S)sc3c(=O)n(-c4ccc(C)cc4)c(SCC(=O)NCc4ccccc4)nc32)cc1,-6,0,0,1
CN(C)C1=C(Nc2ccc(Cl)c(Cl)c2)C(=O)c2ccccc2C1=O,12,-3,0,-1
COc1cc(/C=N/NC(=O)c2cc(C)[nH]n2)c(Br)c(Br)c1O,17,4,0,1
CC[n+]1c(C)sc2ccc(C)cc21,1,15,0,1
COc1ccc(-c2cnc(NCc3cnc(C)cn3)nc2)cc1,9,46*,1,-2
Cc1nc2c(C(=O)O)c[nH]n2c(=O)c1Cc1ccc(Cl)cc1,-8,7,0,0
O=S(=O)(NCC1CCCO1)c1ccc(Cc2ccc(S(=O)(=O)NCC3CCCO3)cc2)cc1 (stereo unspecified),3,43*,0,-1
O=C(/C=C/c1cccs1)Nc1nc2ccc([N+](=O)[O-])cc2s1,18,6,1,-1
CCOc1ccc(-c2nn3c(COc4ccccc4)nnc3s2)cc1,4,5,0,0
CC(=O)Nc1ccc(NC(=O)c2cccc(N3CCN(c4ccccn4)CC3)n2)cc1,-10,36*,0,1
CC1=CC2=NC(=O)/C(=C\c3cc(C)n(-c4cc(C)cc(C)c4)c3C)C(=N)N2O1,4,55*,0,1
COc1ccc(Cl)cc1NS(=O)(=O)c1cc(C)ccc1OC,3,-2,0,0
COC(=O)c1cccc(NC(=O)COc2ccc(C)cc2Br)c1,-3,91*,0,1
CNC(=O)/C(C#N)=C/c1ccc(-c2ccc(Cl)c(Cl)c2)o1,9,-5,1.9*,0
Cc1ccc(-n2nc3ccc(N)cc3n2)c(C)c1,9,40*,0,0
O=C(CSc1nnc(-c2cccnc2)s1)Nc1ccnc2ccccc12,-11,48*,0,-1
CS(=O)(=O)c1cccc(C(=O)Nc2nc(-c3ccc(Br)s3)cs2)c1,16,4,0,-1
CCOc1ccc(Br)cc1C1C2=C(CCCC2=O)N(CC(=O)O)C2=C1C(=O)CCC2,-12,4,1.9*,0
CCCN1C(=O)C(=O)c2cc(Br)ccc21,-13,63*,0,0
COc1ccccc1C1C(C#N)=C(N)Oc2c1sc1ccccc21 (stereo unspecified),-10,33*,0,0
Cc1cc(C)c(C#N)c(SCC(=O)Nc2nccs2)n1,-3,-54,0,-1
SMILES,MITF primary,TEAD-YAP block,FBW7 act,GPR151 ag
COc1ccc(C(=O)C2CCCN(S(=O)(=O)c3c(C)nn(C)c3Cl)C2)c(C)c1 (stereo unspecified),17,8,0,1
CC(=O)OC12CO[C@@H]1C[C@H](O)[C@@]1(C)C(=O)[C@H](O)C3=C(C)[C@@H](OC(=O)[C@H](O)[C@@H](NC(=O)OC(C)(C)C)c4ccccc4)CC(O)([C@@H](OC(=O)c4ccccc4)[C@H]21)C3(C)C (stereo partly specified),8,51*,0,-2
O=C(Nc1ccc2c(c1)OCO2)c1cc(C2CC2)on1,-13,-47,0,1
Cc1cccc(C)c1-n1c(=S)sc2c(=O)n(-c3ccccc3)c(SCc3ccccc3F)nc21,18,46*,0,2
O=[N+]([O-])c1cc2c(cc1C(O)c1nnc(-c3ccccc3)o1)OCO2 (stereo unspecified),16,81*,0,0
COC(=O)CSc1nc(N)c(C#N)c(-c2ccco2)c1C#N,-11,0,0,1
Cc1cc2nc(-c3ccc(N)cc3)oc2cc1C,1,83*,0,-8
CCc1ccc(NC(=O)c2cc3c(=O)n4cccc(C)c4nc3n2C)cc1,13,11,0,-1
O=C1Nc2c(c3ccccc3oc2=O)Nc2ccccc21,9,7,0,0
N#Cc1ccsc1NC(=O)c1ccccc1,-13,-12,0,-3
O=c1[nH]c2ccccc2n1CCCN1CCCCC1,-5,-2,0,1
c1ccc(Nc2nc(Nc3ccc(N4CCOCC4)cc3)c3ncn(-c4ccsc4)c3n2)cc1,6,39*,0,3
CCN(CC)S(=O)(=O)c1ccc(NC(=O)c2cc3ccccn3n2)cc1,-14,-27,0,0
Oc1ccc(Br)cc1C1CC(c2cccc(Br)c2)=NC(c2ccc(Cl)cc2Cl)N1 (stereo unspecified),6,10,0,-3
